Screening results as filed in PubChem.
Compounds with a hit are over-represented: about 2.4% of the library has one in this group of screens.
AmpC nodet inh = Promiscuous and Specific Inhibitors of AmpC Beta-Lactamase (assay without detergent); P00811; AmpC nitrocefin hydrolysis, absorbance 480 nm, no detergent; Potency, µM (doses to about 28.7 µM), for the others: top-dose activity change, negative = inhibition; 71,000 compounds, 1.8% hits; AID 585, 2007; note: % of control where 0% means no effect
Target sequence (P00811 whole entry, looked up): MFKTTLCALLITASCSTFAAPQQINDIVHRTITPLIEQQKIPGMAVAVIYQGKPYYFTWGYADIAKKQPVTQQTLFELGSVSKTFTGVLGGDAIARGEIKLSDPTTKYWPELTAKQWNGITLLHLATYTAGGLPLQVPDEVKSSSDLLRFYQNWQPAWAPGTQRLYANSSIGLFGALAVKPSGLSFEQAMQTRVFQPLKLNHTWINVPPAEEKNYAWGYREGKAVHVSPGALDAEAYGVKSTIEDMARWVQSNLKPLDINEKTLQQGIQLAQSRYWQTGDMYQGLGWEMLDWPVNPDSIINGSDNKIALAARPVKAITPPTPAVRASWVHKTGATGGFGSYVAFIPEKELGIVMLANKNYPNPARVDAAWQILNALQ
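AmpC, 20 mM phosphate pH 7.0; 15 min cpd preinc, RT; start with nitrocefin (800 uM stock); A480 kinetic read, 20 s intervals, 4 min. No-enzyme wells = negative control.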
LT uptake inh = qHTS Assay for Anthrax Lethal Toxin Internalization; Cells, anthrax lethal toxin internalization, FRET ratio (460/530); Potency, µM (titrated, usually from 40 µM), inactives show at the top dose activity change, negative = inhibition, most hits filed as inhibitors; 70,000 compounds, 0.67% hits; AID 912, 2007; note: % is set by controls: 0 for no effect and ±100 for the full control effect; nearly all actives have a fitted effect of over 50% in size
AmpC inh det = Promiscuous and Specific Inhibitors of AmpC Beta-Lactamase (assay with detergent); Potency, µM (top dose mostly 28.7 µM), without a hit: top-dose activity change, negative = inhibition; purified AmpC, nitrocefin hydrolysis with detergent; 71,000 compounds, 0.09% hits; active = well fitted curve in the direction sought with a large enough effect; inconclusive = small, poorly fitted or top-dose-only effect; note: % is set by controls: 0 for no effect and ±100 for the full control effect
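E. coli AmpC (5.3 nM) in 20 mM phosphate pH 7.0 with 0.01% Triton X-100, preincubated 15 min RT with compound; nitrocefin (2 uL of 800 uM stock) hydrolysis followed by 480 nm absorbance every 20 s over 4 min.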
Prx2 Sm inh = Schistosoma Mansoni Peroxiredoxins (Prx2); Potency, µM; S. mansoni Prx2 activity coupled to TGR/GSH (TGR is thioredoxin glutathione reductase), NADPH fluorescence loss, qHTS; 65,000 compounds, 0.07% hits
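Prx2 inhibition was measured as reduced NADPH consumption when electrons flowed from NADPH through TGR and glutathione to Prx2 and H2O2. Plates were read kinetically over 8 min; enzyme reagents were held at 4 deg C during dispensing.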
* hit, by the source's call; ? = inconclusive; / = no result given; [ ] = dose if it differs, or a comment. Unless noted, calls come from the whole dose curve. Potency is the fitted concentration of half-maximal effect.

SMILES	AmpC nodet inh	LT uptake inh	AmpC inh det	Prx2 Sm inh
O=C(COC(=O)c1ccccc1Nc1ccccc1)NCc1ccco1	-16.4%	13.1%	10.6%	>57
CCCN1CC[C@@H]2c3cc(O)ccc3CC[C@H]21	4.9%	6.0%	-2.5%	>57
Brc1ccccc1-c1nnc(CSc2nncn2-c2ccccc2)o1	11.4%	-1.4%	-4.5%	>57
CC(=O)Nc1ccc(C(=O)CCl)cc1	-9.4%	12.6µM*	9.3%	/
Cc1nn2c(=O)cc(CSc3nc4ccccc4[nH]3)nc2s1	3.98µM*[single pt active]	7.7%	13.1%	>57
CN(CCc1ccc(Cl)c(Cl)c1)CCN1CCCCCC1	27.9%	?	-3.5%	>57
CC(C)Cc1cc(C(=O)Nc2ccc3c(c2)OCO3)no1	3.98µM*[single pt active]	?	12.6%	>57
COc1cc(/C=C\C(=O)N2CCCCC2=O)cc(OC)c1OC	33.6%	?	-1.2%	/
COC(=O)[C@](C)(N)Cc1ccc(O)cc1	-3.3%	-4.2%	-2.2%	>57
C=CCCN1C[C@@H]2C[C@H](C1)c1cccc(=O)n1C2	-1.2%	?	2.5%	>57
CC(O)Cc1nsc(NC(=O)c2cccs2)n1 (stereo unspecified)	3.98µM*[single pt active]	-8.2%	12.9%	>57
COCCCNC(=O)CC1Oc2ccccc2NC1=O (stereo unspecified)	-9.3%	?	8.3%	>57
CCOC(=O)CCc1c(C)nc2cc(-c3ccccc3OC)[nH]n2c1=O	3.98µM*[single pt active]	-5.9%	8.6%	>57
Cc1cccc(N2CCN(C(=O)c3cc4c(=O)n(C)c5ccccc5c4n3C)CC2)c1C	3.98µM*[single pt active]	-17.6%	10.6%	>57
c1cncc(CSc2nnc(-c3cccnc3)n2Cc2ccco2)c1	-8.4%	-0.5%	-3.2%	>57
CO[C@@H]1COC(=O)[C@@H](C)NC(=O)C/C=C\[C@@H](C)[C@H](NS(=O)(=O)c2ccc(C)cc2)COC(=O)[C@H](C)NC(=O)C/C=C\[C@H]1C	/	-3.3%[8 µM]	/	/
Cc1cc(C)c(OCC(=O)Nc2ccccc2N2CCOCC2)c(C)c1	22.0%	?	0.2%	>57
COc1cccc(C2CC(c3cccc(OC)c3)n3nc(N)nc3N2)c1 (stereo unspecified)	3.98µM*[single pt active]	3.5%	11.9%	>57
O=C(CSc1nnc(COc2ccc(Cl)cc2)o1)N1CCN(c2ccccc2)CC1	-11.1%	?	-1.4%	>57
Cc1ccc(-c2nnc(SCC(=O)Nc3ccc4c(c3)OCCO4)n2N)cc1	-5.5%	-2.9%	9.6%	>57
COc1ccc(C2CC(c3cccc(C)c3)n3nc(N)nc3N2)cc1 (stereo unspecified)	3.98µM*[single pt active]	-2.9%	10.5%	>57
O=C(NCc1cccs1)c1cc2c(s1)-c1ccccc1OC2	15.8µM*	?	10.5%	>57
CCNc1ncc2nc(-c3cc(F)cc(F)c3)c(=O)n(C)c2n1	7.4%	?	0.2%	>57
O=C1[C@@H]2C=CC=CC2=NC(=S)N1CCN1CCC(=C(c2ccc(F)cc2)c2ccc(F)cc2)CC1	6.31µM*	15.5%	-4.3%	>57
COc1cc(C2CC(=O)N3CN(c4ccccc4C)CSC3=C2C#N)cc(OC)c1OC (stereo unspecified)	48.1%	?	-5.6%	>57
SMILES	AmpC nodet inh	LT uptake inh	AmpC inh det	Prx2 Sm inh
N#Cc1cccc(NC(=O)N2CC[C@@]3(CCCN(C(=O)c4cnccn4)C3)C2)c1	29.2%	?	12.4%	>57
CN(C)c1cc(NC(=O)CN2CCOCC2)c2ccccc2n1	3.98µM*[single pt active]	-19.7%	12.2%	>57
C/C(CCN1CCCCc2nc(C)c(C)cc21)=N\O[C@@H](C)CN1CCCc2nc(C)c(C)cc21	/	-22.1%[8 µM]	/	/
CC(C)CCOc1cccc(C2c3c(oc4ccccc4c3=O)C(=O)N2CCCN2CCOCC2)c1 (stereo unspecified)	114.9%	-19.7%	14.5%	>57
CCC(C)N(CCNC(=O)CC1Oc2ccc(C)cc2NC1=O)C1CCCCC1 (stereo unspecified)	7.1%	?	7.9%	>57
c1ccc(CNc2ncncc2-c2ccc3c(c2)OCO3)cc1	-1.9%	-11.6%	4.5%	>57
CC1CCN(CC(C)OC(=O)c2ccc3c(c2)OCCO3)CC1 (stereo unspecified)	3.98µM*[single pt active]	-7.2%	26.6%	>57
